Most compounds without a hit are left out; they make up all but 3.3% or so of the library.
MBD2 DNA inh: inhibitors of human MBD2 binding to methylated oligonucleotide | Q9UBB5 | TR-FRET | inhibition, % at 4.4 µM | 0.31% of 370,000 active | AID 686964; in the data active means inhibition above about 13%
PRMT1 inh: inhibitors of human PRMT1; Q99873; inhibition, % at 2.79 µM; 1.3% of 370,000 active; recombinant PRMT1, activity-based probe fluorescence polarization; AID 652257;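 active means inhibition above about 21% made by adding two undisclosed values, limit read from the data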
UHRF1 MBD2 ctr: human UHRF1 methylated DNA binding inhibitors; Q96T88; UHRF1 binding to methylated oligo, TR-FRET; inhibition, % at 4.4 µM; 0.75% of 370,000 active; AID 687016; in the data active means inhibition above about 21%;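 further: UHRF1 SRA domain binding a hemimethylated CpG hairpin DNA probe; 0% = median of test compound wells and 100% = reference inhibitor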
Target sequence (Q96T88 whole entry, looked up, the tested form may be a part): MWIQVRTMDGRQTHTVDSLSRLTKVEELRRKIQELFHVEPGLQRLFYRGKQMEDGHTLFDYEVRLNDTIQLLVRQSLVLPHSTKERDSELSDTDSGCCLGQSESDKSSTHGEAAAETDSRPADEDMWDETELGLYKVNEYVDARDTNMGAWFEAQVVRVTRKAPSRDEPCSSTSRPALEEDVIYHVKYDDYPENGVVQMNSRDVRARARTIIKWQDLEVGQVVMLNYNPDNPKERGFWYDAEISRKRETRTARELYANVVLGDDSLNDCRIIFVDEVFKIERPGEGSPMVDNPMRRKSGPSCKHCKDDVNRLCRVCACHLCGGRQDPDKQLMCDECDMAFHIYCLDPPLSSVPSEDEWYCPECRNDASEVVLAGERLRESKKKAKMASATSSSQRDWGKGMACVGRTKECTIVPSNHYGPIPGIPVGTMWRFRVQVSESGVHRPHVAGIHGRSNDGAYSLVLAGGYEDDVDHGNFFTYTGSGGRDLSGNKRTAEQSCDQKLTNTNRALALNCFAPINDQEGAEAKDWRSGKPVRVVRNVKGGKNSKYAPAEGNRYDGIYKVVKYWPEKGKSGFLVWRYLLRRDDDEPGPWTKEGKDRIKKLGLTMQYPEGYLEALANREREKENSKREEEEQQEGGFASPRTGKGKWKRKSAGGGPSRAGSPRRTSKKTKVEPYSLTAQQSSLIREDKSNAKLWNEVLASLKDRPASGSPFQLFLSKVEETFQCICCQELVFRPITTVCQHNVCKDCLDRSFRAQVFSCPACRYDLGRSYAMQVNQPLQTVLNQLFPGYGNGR
PfG6PD inh: PfG6PD (Plasmodium falciparum) enzyme inhibition; PfGluPho enzyme, NADPH resazurin-diaphorase fluorescence; inhibition, % at 20 µM; 0.78% of 350,000 active; AID 504690;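 active means inhibition reaching at least a set limit at 20 µM in the primary screen, cut at about 59% in these data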;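 further: 0% = DMSO wells with substrate and 100% = DMSO wells lacking glucose-6-phosphate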
PfM18AAP inh: blocks P. falciparum M18 aspartyl aminopeptidase | recombinant PfM18AAP, H-Glu-NHMec fluorogenic cleavage | 1.2% of 290,000 active | inhibition, % at 7.35 µM;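 active means inhibition above the campaign mean inhibition over all tested compounds plus 3 SD, cut at about 28% in these data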;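 further: 0% = plate median of test compound wells and 100% = 2 mM ZnCl2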
PRMT1 inh conf: confirmation of human PRMT1 inhibitors. 42% of 3,300 active. shares compounds with PRMT1 inh. recombinant His-PRMT1, activity-based probe fluorescence polarization. inhibition, % at 2.79 µM;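 active means mean inhibition across replicates above the hit cutoff derived for the earlier primary screen, cut at about 22% in these data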
An asterisk follows results filed as active; / = not tested or not shown.

SMILES	MBD2 DNA inh	PRMT1 inh	UHRF1 MBD2 ctr	PfG6PD inh	PfM18AAP inh	PRMT1 inh conf
CCC1(O)C(=O)OCc2c1cc1n(c2=O)Cc2cc3cc(O)ccc3nc2-1 (stereo not drawn)	-7	28*	-1	38	/	31*
CC(=O)Nc1ccc(SCC(=O)N(C)CC(=O)Nc2ccccc2Cl)cc1	4	58*	-3	24	/	61*
O=c1cc(CN2CCCC2)c2ccccc2o1	-4	2	0	/	/	/
CSCSC1=C(C#N)C(c2ccccc2Cl)C(C(C)=O)=C(C)N1 (stereo not drawn)	-5	27*	2	-17	13	4
Cc1cc(C)c(S(=O)(=O)NCC23C=CC(O2)C2C(=O)N(c4ccccc4)C(=O)C23)c(C)c1 (stereo not drawn)	5	54*	-1	0	-8	4
CC(Sc1nnc(C2CC2)n1C1CC1)C(=O)Nc1cccc(S(=O)(=O)N(C)C)c1 (stereo not drawn)	-2	37*	-1	13	/	0
COC(=O)[C@]12C[C@H](CC(=O)N3CCCCC3)C(=O)N(Cc3ccc4c(c3)OCO4)C1=C[C@H](COCc1ccccc1)O[C@@H]2C	-1	1	-2	/	/	/
S=c1[nH]nc(-c2ccco2)n1/N=C/C=C/c1ccccc1	-1	13	-2	21	12	/
CN=C(c1ccco1)n1c(=S)nc(-c2ccco2)n(C)c1=S	-4	30*	-3	58	10	23*
CCOC(=O)c1c(C)nc(C)c(C(=O)OCC)c1-c1cccc([N+](=O)[O-])c1	-2	-2	0	-9	/	/
CC(=O)Nc1cc(-c2ccccc2N(C)C)cn2c(-c3ccc(S(C)(=O)=O)cc3)cnc12	-3	107*	-7	/	/	20
CC(C)(C)c1ccc(O)c(/C=N\O)c1	-2	2	2	0	3	/
O=C(O)CN1C(=O)/C(=C/c2ccc(N3CCCCC3)o2)SC1=S	-1	38*	6	-24	6	37*
S=c1[nH]nc(-c2cc(-c3ccsc3)n[nH]2)n1-c1cccc2ccccc12	2	28*	-1	26	7	9
N#C/C(=C\c1ccccc1)C(=O)Nc1cccnc1	4	1	2	-10	2	/
Cc1cccc2cc(C(c3nnnn3Cc3ccccc3)N3CCCc4ccccc43)c(=O)[nH]c12 (stereo not drawn)	-1	26*	-8	-9	19	-3
Cc1nc2ccc(NC(=O)COc3ccccc3)cc2s1	1	1	0	-10	5	/
COc1ccc(CC(=O)NCC2CCN(C(=O)C(=O)c3cc4ccccc4o3)CC2)cc1	-2	4	1	/	/	/
O=C(NCc1ccco1)c1cc2nc(-c3cccs3)cc(C(F)(F)F)n2n1	-4	34*	-4	12	11	2
COc1ccc(N2C(=O)CC(N3CCC(O)(c4ccc(Br)cc4)CC3)C2=O)cc1 (stereo not drawn)	-7	50*	0	-75	-4	2
CC1(c2ccccc2)NC(=O)N(CC(=O)Nc2nc(-c3ccccn3)cs2)C1=O (stereo not drawn)	-2	6	-4	34	/	/
O=C(C1CCN(C2CC(=O)N(c3cccc(Cl)c3)C2=O)CC1)N1CCCC1 (stereo not drawn)	-3	30*	-2	5	-71	4
COCC#Cc1ccc(CC[C@H]2O[C@H]3CC[C@@H](CO)O[C@H]3C[C@H]2n2cc(C(C)(C)O)nn2)cc1	10	7	11	/	/	/
Cc1ccc(-n2c(SCC(=O)Nc3ccc(OCc4ccccc4)cc3)nnc2-c2ccccc2)cc1	1	2	-1	/	/	/
Cc1cc(C)nc(N/N=C/c2c[nH]c3ccccc23)n1	2	1	-1	1	1	/
SMILES	MBD2 DNA inh	PRMT1 inh	UHRF1 MBD2 ctr	PfG6PD inh	PfM18AAP inh	PRMT1 inh conf
Nc1ccc2c(c1)C(=O)N(c1cccc3ccccc13)C2=O	-1	0	-3	9	-3	/
CN1CCc2nc(SCC(=O)Nc3ccc(OC(F)(F)F)cc3)c(C#N)c(-c3cccs3)c2C1	-2	40*	8	9	3	41*
Cc1cccc(N=C2NC(=O)/C(=C/C=C/c3ccco3)S2)c1	2	28*	12	37	8	9
CCN(CC)S(=O)(=O)c1cccc(NC(=O)CN(C)Cc2cccc(OC)c2)c1	2	-1	0	-16	5	/
O=C(COC(=O)c1ccc(Cl)c(S(=O)(=O)N2CCCCCC2)c1)NCc1ccccc1	0	0	0	-9	/	/
CN1Cc2sc(NC(=S)NC(=O)c3ccccc3)c(C#N)c2CC1(C)C	21*	71*	29*	31	6	9
Cc1ccc(/C=N/NC(=O)c2c(C)nc3ccc(Cl)cn23)cc1	-9	-5	-3	/	/	/
CC(Sc1nnc(CNC(=O)c2ccco2)n1C)C(=O)Nc1nccs1 (stereo not drawn)	4	5	3	-2	-8	/
COc1ccc(C(=O)NN2C(=O)C3C4C=CC(O4)C3C2=O)cc1 (stereo not drawn)	2	49*	2	2	-6	11
O=C(OCc1cn(Cc2ccccc2Cl)nn1)N1CCOCC1	-2	-6	3	/	/	/
COc1ccc(OC)c(-c2cc(C3CCN(c4cc(Cl)nc(N)n4)CC3)[nH]n2)c1	-4	40*	-1	0	3	-1
CCOc1ccc(Nc2ccc(N)c(S(=O)(=O)O)c2)cc1	0	36*	17	49	/	10
O=C(CSc1nc(-c2ccc(Cl)cc2)[nH]c(=O)n1)Nc1cccc(Cl)c1	5	51*	4	-29	9	0
Oc1ccccc1-c1cncn1Cc1ccccc1	2	-6	1	16	2	/
CCN1C(=O)[C@H]2[C@H]3CN=C(SCC(=O)c4ccccc4)N3[C@@](CC)(C(=O)OC)[C@H]2C1=O	-5	69*	1	8	/	44*
CC1CCN(S(=O)(=O)c2ccc3c(c2)N(C)C(=O)CC(=O)N3C)CC1	-1	47*	-2	29	19	44*
CSCc1ccc(C(=O)NCCSc2ccc(Br)cc2)cc1	-4	0	-1	16	-1	/
CC(=C/c1ccccc1)/C=N/n1c(-c2ccco2)n[nH]c1=S	3	32*	-4	11	13	18
COc1ccc(/C=C2\CCc3c2nc2ccccc2c3C(=O)O)cc1OC	-7	79*	1	-4	22	12
CN(C)CCCN(C(=O)c1ccc(S(=O)(=O)N2CCc3ccccc32)cc1)c1nc2c(Cl)cccc2s1	2	33*	8	-14	3	8
O=C1CN(/N=C/c2ccc([N+](=O)[O-])o2)C(=O)N1	1	30*	5	4	18	-1
O=C(CSc1nc2ccccc2nc1N1CCCCC1)N1CCN(C(c2ccccc2)c2ccc(Cl)cc2)CC1 (stereo not drawn)	-2	0	-2	/	/	/
CCN(CC)S(=O)(=O)c1cccc(N=NC2=C(O)CCCC2=O)c1	6	0	9	-4	6	/
CC(C)C[C@H]1CN(CCCC[C@H]2CNC(=O)C(=O)N2CCc2ccc(O)cc2)C(=O)C(=O)N1CCc1ccc(O)cc1	1	-5	4	/	/	/

Bioassay records: PubChem, several laboratories
